Sampled rows, rich in hits. Any-hit rate of the full collection: about 4.1%.
hgDAF12 agonist: hgDAF-12 agonism, primary luciferase screen | HEK293 GAL4-hgDAF12 UAS-luciferase reporter, agonist luminescence; normalized to butyrate control | activation, % at 6.8 µM | 1.8% of 370,000 active | AID 687014;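 active = activation above a cutoff set at the mean of all screened compounds plus 3 SD, cut at about 10% in these data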
ssDAF12 agonist: S. stercoralis DAF-12 activation, primary screen | HEK293 ssDAF-12/GRIP1 lit1-tk-luc reporter, luminescence; % of 3 µM dafachronic acid response | activation, % at 6.8 µM | 1% of 370,000 active | AID 652126;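 active = activation above the mean over all tested compounds plus 3 SD, cut at about 0.9% in these data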
DAX1 inh-1: NR0B1 (DAX1) inhibition | P51843 | HEK293 Gal4-DAX1 luciferase reporter, luminescence | inhibition, % at 6.75 µM | 0.99% of 340,000 active;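 active = inhibition above the mean over all tested compounds plus 3 SD, cut at about 4.2% in these data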;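 also: inhibition shows as a rise in luminescence from relieved DAX1 repression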
Target sequence (P51843 207-470 limits assumed): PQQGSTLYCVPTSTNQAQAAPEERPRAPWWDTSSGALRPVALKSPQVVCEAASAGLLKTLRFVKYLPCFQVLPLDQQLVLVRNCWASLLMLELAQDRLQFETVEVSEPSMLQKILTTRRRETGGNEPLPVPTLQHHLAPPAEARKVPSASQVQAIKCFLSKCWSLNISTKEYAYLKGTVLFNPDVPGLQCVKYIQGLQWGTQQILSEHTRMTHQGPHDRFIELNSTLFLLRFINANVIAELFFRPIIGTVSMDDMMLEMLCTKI
hcDAF12 agonist: activates DAF-12 receptor from parasite H. contortus; HEK293 hcDAF-12 lit1-tk-luc reporter, luminescence; 0% DMSO, 100% Δ7-dafachronic acid; 1.4% of 370,000 active; AID 652067; activation, % at 6.8 µM;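 active = activation above the mean of all tested compounds plus 3 SD, cut at about 5.5% in these data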
DAX1 inh-2: inhibitors of DAX1 repression of SF-1 activated StAR promoter; HEK293T StAR-luciferase reporter, SF-1/DAX-1 repression relief; inhibition, % at 6.8 µM; 1.1% of 370,000 active;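 active = inhibition above the mean over all tested compounds plus 3 SD, cut at about 3.6% in these data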;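 also: higher inhibition means more luminescence from relief of DAX-1 repression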
hgDAF12 conf: confirmation of H. glycines DAF-12 agonists | shares compounds with hgDAF12 agonist | HEK293 GAL4-hgDAF12 luciferase reporter, agonist mode; percent of butyrate response | activation, % at 6.8 µM | 80% of 3,300 active;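 active = mean activation over triplicate wells above the hit cutoff derived from the earlier primary screen, cut at about 11% in these data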
LXR ag 2: activates human LXR-beta, counter-screen for DAF-12 agonists | shares compounds with hgDAF12 agonist | HEK293 Gal4-LXR luciferase reporter, 24 h | activation, % at 6.8 µM | 3,300 tested, under 10 active;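 active = mean activation of the triplicate above a set limit carried over from the primary screen, none filed active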
Numbers stand for hits; – = inactive; · = not tested or not shown.

SMILES | hgDAF12 agonist | ssDAF12 agonist | DAX1 inh-1 | hcDAF12 agonist | DAX1 inh-2 | hgDAF12 conf | LXR ag 2
CCn1c(SCC(=O)c2cc(OC)ccc2OC)nnc1-c1ccncc1 | – | – | – | – | – | · | ·
COc1ccc(-c2cc(-c3nnc(SCC(=O)NC4CCCCC4)n3N)[nH]n2)cc1 | – | – | · | – | – | · | ·
Cc1ccc(/C=C/C(=O)N2CCCC(C)C2)cc1 (centres undefined) | 15 | 1.2 | – | – | 4.4 | 14 | –
Cc1cccc(S(=O)(=O)Nc2ccc(-c3nc4ccc(C)cc4s3)cc2)c1 | 22 | – | – | – | 4.2 | 21 | –
O=C(CSc1nnc(-c2ccc(Cl)cc2)n1Cc1ccco1)Nc1ccc(S(=O)(=O)Nc2nccs2)cc1 | – | – | · | – | – | · | ·
COc1ccc(-c2cc(C(F)F)n3ncc(C(=O)N4CCc5ccccc54)c3n2)cc1 | – | – | – | – | – | · | ·
CCc1ccc2c(c1)[C@H]1OCC[C@H]1[C@@H](c1cccs1)N2 | 14.4 | – | – | – | – | 11.3 | –
COc1ccc(C2=Nc3ccccc3N(C(=O)c3ccc4c(c3)OCO4)C2C(=O)Nc2c(C)cccc2C)cc1 (centres undefined) | 14.4 | – | · | – | – | – | –
Cc1ccc(NC(=O)CNC(=O)Cn2cnc3sc(C)c(C)c3c2=O)cc1F | – | – | – | – | – | · | ·
O=C(N/N=C/c1cc(O)ccc1[N+](=O)[O-])c1ccc2c(c1)OCCO2 | 17.8 | – | – | – | 3.6 | 13.6 | –
CNc1ncc(C(=O)c2ccc(Br)cc2)s1 | 26.2 | – | – | – | – | 15.9 | –
COc1ccc(Cn2c(/C=C/c3ccccc3)nc3ccccc32)cc1 | 18 | – | – | 6.4 | 3.8 | 20 | –
CC(C)[C@H](NC(=O)c1ccc(C(C)(C)C)cc1)C(=O)Nc1nnc(C2CC2)s1 | – | – | – | – | – | · | ·
N/C(=N\OC(=O)c1ccc([N+](=O)[O-])cc1)c1cccnc1 | – | – | – | – | – | · | ·
Cc1ccc(/C=C\c2nccc3c2[nH]c2ccccc23)cc1 | 15.4 | – | – | – | 4.5 | – | –
COc1ccc(CCNC(=O)c2ccc(CS(=O)(=O)Cc3ccc(C)cc3)o2)cc1OC | – | – | – | – | – | · | ·
Cc1ccc(N2C(=O)c3ccc(N)cc3C2=O)cc1 | 16 | – | – | – | – | 16 | –
CCOC(=O)c1ccc(S(=O)(=O)NNS(=O)(=O)c2ccc(C)cc2)cc1 | – | – | – | – | – | · | ·
COC(=O)c1ccc2nc(-c3ccc(C)cc3)c(Cc3ccccc3)n2c1 | – | – | · | – | – | · | ·
CC(C)c1ccc(N(CC(=O)NCc2ccc(F)cc2)C(=O)c2snc(C(N)=O)c2N)cc1 | – | – | – | – | – | · | ·
Oc1cccc(/C=N\Nc2nncc(-c3ccccc3)n2)c1 | 15.6 | – | – | – | – | 11.7 | –
Cc1ccccc1CNC(=O)CN1CCCc2ccccc21 | – | – | · | – | – | · | ·
COc1ccc(OCc2ccc(/C=N\NC(=O)c3sccc3C)o2)cc1 | 13.9 | – | – | – | – | – | –
Cc1ccc(CSc2ncnc3c2cnn3-c2ccccc2)cc1 | – | – | – | – | – | · | ·
CN1CCCN(c2cc(-c3ccc4ccccc4c3)nc3ccnn23)CC1 | – | – | · | – | – | · | ·
SMILES | hgDAF12 agonist | ssDAF12 agonist | DAX1 inh-1 | hcDAF12 agonist | DAX1 inh-2 | hgDAF12 conf | LXR ag 2
N#Cc1ccccc1OCc1nnc(-c2ccccc2Br)o1 | 15.1 | – | – | – | – | 11.3 | –
Cc1cc(-c2nnc(CCC(=O)N(C)C(C)c3cccs3)o2)no1 (centres undefined) | – | – | – | – | – | · | ·
Cc1cc(C(=O)O[C@H]2CCC[C@@]3(C(=O)N(Cc4ccccc4)c4ccccc43)[C@H]2NC(=O)CCc2ccccc2)no1 | – | – | · | – | – | · | ·
Nc1cc2c(cc1Cl)-c1ccccc1C2=NO | 16.2 | – | – | – | – | – | –
COc1ccc(C(=O)NCCNC(=O)c2ccc(OC)cc2)cc1 | – | – | – | – | – | · | ·
Cc1oc(-c2ccc(-c3ccccc3)cc2)nc1CN(C)C1CCOC1 (centres undefined) | 16 | – | – | – | – | 14 | –
Cc1nc2cc(C(=O)O)ccc2s1 | 14.9 | – | – | – | – | 16.5 | –
Cc1ccc(O)c(C2=NNC(c3ccc(Cl)cc3)C2)c1 (centres undefined) | 15 | – | – | 5.7 | – | 13 | –
COc1ccc(OCCOCCN2CCc3ccccc3C2)cc1 | – | – | – | – | – | · | ·
COc1cc2ccc(=O)oc2cc1OCC(O)C(C)(C)O (centres undefined) | – | – | – | – | – | · | ·
CN(C)c1ccc(-c2csc(C(O)c3ccc(F)cc3)n2)cc1 (centres undefined) | – | – | · | – | – | · | ·
CCOC(=O)c1ccc(Nc2ncccc2[N+](=O)[O-])cc1 | 18 | 1.7 | – | 6.0 | – | 19 | –
CN1CCN(c2ccc(NC(=O)c3ccc4c(c3)OCCO4)cc2)CC1 | 16.8 | – | – | 6.1 | – | 11.1 | –
O=c1c(-c2ccc3c(c2)OCCO3)coc2cc(O)cc(O)c12 | 13.8 | – | – | – | – | 14.8 | –
COC(=O)[C@]12CCCCC=C1N(Cc1ccc(OC)cc1)C(=O)[C@@H]2CC(=O)N1CCSCC1 | – | – | · | – | – | · | ·
Cc1cc(NC(=O)CN2CCCCC2)no1 | 13.8 | – | – | – | – | – | –
C=CCNC(=S)Nc1sc2c(c1C(=O)OCC)CCN(C(=O)OCC)C2 | – | – | – | – | – | · | ·
COc1cc(SC)ccc1C(=O)Nc1ccc2ncccc2c1 | 15.3 | 2.4 | – | – | – | 16.9 | –
Cc1nc(C(C)NC(=O)c2cc(COc3ccc(C)c(C)c3)on2)c(C)s1 (centres undefined) | 13 | – | – | – | – | 14 | –
COc1ccc(C(=O)Nc2nc3ccccc3s2)cc1OC | 19 | – | – | – | – | 14 | –
CC(=Nc1ccc(C)cc1C)c1sc2ccccc2c1O | 21.0 | 1.9 | 5.8 | 5.7 | 4.2 | 24.1 | –
CN1[C@@H](Cc2ccccc2)COc2cc(N3CCCC3)ccc2S1(=O)=O | – | – | · | – | – | · | ·
CC(C)(C)/C(O)=C/c1nc2ccccc2[nH]c1=O | – | – | – | – | – | · | ·
COc1ccc(/C=N/Nc2ccccn2)cc1O | 17.5 | – | – | – | – | 12.1 | –
O=c1[nH]c2ccccc2nc1/C=C/c1ccc(O)cc1 | 14 | – | – | – | – | – | –
CCOC(=O)C1CCCN(C(=O)/C=C/c2ccc(Cl)cc2)C1 (centres undefined) | – | – | – | – | – | · | ·
N#C/C(=C\c1ccc(N2CCOCC2)cc1)c1ccccc1 | 21 | – | – | 6.1 | – | 17 | –
